Screening results deposited in PubChem BioAssay by National Center for Advancing Translational Sciences (NCATS).
Most compounds without a hit are left out; they make up all but 0.87% or so of the library.
FEN1 inh – inhibitors of human flap endonuclease 1 | Potency, µM (series often up to 114 µM), inactives show top-dose activity change, negative = inhibition, actives largely listed as inhibitors | AID 588795 | Recombinant FEN1 flap cleavage, fluorescence, 15 min | actives 0.35% (n = 390,000); note: nearly all actives have a fitted effect of over 65% in size
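With each library titrated from low to high concentration, compounds met 10 nM FEN1 for 15 min at room temperature before 50 nM substrate was added; readings at 0 and 15 min fed four-parameter Hill curve fits.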
APE1 inh – APE1 (human) endonuclease inhibition | recombinant APE1, TAMRA/BHQ-2 abasic DNA cleavage fluorescence | actives 0.35% (n = 350,000) | Potency, µM (titrated, usually from 65.8 µM), for inactives: at the highest dose activity change, negative = inhibition, actives largely listed as inhibitors;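 note: plate controls were vehicle for no effect and reference inhibitor for full effect; nearly all actives have a fitted effect of over 55% in size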
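Kinetic fluorescence read (525 ex/598 em nm, three reads 60 s apart) of AP-site incision; signal = third minus first read. Enzyme 0.75 nM, dual-labelled THF duplex 50 nM, compound preincubation 15 min RT.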
WRN inhibitor – inhibitors of human WRN helicase. Potency, µM (top dose mostly 114 µM), without a hit: top-dose activity change, negative = inhibition, most hits filed as inhibitors. Q14191. WRN helicase unwinding, fluorescent forked duplex, kinetic. AID 651768. actives 0.46% (n = 360,000); note: nearly all actives have a fitted effect of over 55% in size
Target sequence (Q14191 whole entry, looked up): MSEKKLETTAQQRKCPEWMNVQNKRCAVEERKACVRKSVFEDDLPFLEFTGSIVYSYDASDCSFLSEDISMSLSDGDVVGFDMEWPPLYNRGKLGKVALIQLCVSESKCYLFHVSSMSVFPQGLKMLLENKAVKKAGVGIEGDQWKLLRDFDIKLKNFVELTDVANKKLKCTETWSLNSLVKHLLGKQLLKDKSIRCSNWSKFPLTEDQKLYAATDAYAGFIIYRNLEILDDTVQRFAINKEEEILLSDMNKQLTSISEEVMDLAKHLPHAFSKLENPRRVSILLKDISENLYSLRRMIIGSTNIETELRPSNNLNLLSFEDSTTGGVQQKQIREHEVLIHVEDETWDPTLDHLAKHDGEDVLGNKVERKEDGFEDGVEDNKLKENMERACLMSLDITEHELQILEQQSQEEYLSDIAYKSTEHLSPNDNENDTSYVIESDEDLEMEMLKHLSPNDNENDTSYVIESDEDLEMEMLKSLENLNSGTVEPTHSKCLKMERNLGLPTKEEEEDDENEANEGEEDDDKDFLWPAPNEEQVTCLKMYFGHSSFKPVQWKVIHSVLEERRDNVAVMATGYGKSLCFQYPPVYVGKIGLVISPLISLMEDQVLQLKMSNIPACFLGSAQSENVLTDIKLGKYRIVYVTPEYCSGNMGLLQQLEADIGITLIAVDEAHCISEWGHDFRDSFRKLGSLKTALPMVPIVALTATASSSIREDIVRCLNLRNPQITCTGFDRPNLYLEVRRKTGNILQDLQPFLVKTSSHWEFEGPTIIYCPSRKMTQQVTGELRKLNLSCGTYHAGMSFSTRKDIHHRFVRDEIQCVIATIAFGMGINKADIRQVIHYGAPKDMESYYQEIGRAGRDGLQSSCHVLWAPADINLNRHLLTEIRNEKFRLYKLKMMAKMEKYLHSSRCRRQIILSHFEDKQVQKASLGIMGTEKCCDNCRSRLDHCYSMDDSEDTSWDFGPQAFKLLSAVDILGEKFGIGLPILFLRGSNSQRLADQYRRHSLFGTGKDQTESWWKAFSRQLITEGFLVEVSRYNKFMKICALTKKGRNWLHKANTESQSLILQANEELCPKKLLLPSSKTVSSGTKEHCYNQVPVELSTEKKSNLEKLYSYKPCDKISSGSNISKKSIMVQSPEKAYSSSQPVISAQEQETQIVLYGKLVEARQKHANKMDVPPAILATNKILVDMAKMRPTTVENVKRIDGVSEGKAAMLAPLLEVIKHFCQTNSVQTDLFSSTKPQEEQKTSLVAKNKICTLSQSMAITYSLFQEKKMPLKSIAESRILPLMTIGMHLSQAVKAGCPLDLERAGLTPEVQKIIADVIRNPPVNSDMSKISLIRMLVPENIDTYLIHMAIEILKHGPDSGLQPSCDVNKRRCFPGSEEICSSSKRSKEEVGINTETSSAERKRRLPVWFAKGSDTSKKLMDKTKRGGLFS
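Screening of the MLSMR collection measured strand separation of a quenched forked DNA duplex (100 nM) by 20 nM WRN with 2 mM ATP, all final. Compounds were preincubated with enzyme 15 min at room temperature.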
BLM inh – blocks DNA unwinding by human BLM helicase. P54132. recombinant BLM DNA unwinding, fluorescence dequenching. Potency, µM (highest dose often 56.1 µM), inactives show top-dose activity change, negative = inhibition, hits mostly inhibitors. actives 0.2% (n = 350,000);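 note: plate controls were vehicle for no effect and no enzyme for full effect; nearly all actives have a fitted effect of over 35% in size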
RECQ1 inh – inhibitors of human RECQ1 DNA helicase. P46063. RECQ1 DNA unwinding, red fluorescence kinetic read. Potency, µM (doses to about 57.3 µM), for inactives: top-dose activity, negative = inhibition, usual class: inhibitors. actives 0.54% (n = 240,000);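 note: plate controls were vehicle for no effect and no enzyme for full effect; nearly all actives have a fitted effect of over 30% in size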
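RECQ1T1 50 nM; forked duplex (20 bp + 30-nt ss tails) 200 nM, ATP 2 mM final; pH 8.0, 2 mM MgCl2, 2.5 ug/ml poly(dI-dC); 15 min compound preincubation; discontinuous kinetic read over 2 h at RT.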
* = called active by the depositor; i = inactive; u = inconclusive; x = not tested or not shown; ! = not active in a repeat; [ ] = another dose, or the depositor's remark. Calls come from the whole dose curve; as a rule, active = well fitted curve in the direction sought with a large enough effect; inconclusive = small, poorly fitted or top-dose-only effect, or another doubt; inactive = no such curve, though single readings can be large; an effect the other way counts as inactive or inconclusive. Unless noted, % is set by controls: 0 for no effect and ±100 for the full control effect; potency is the fitted concentration of half-maximal effect.

SMILES | FEN1 inh | APE1 inh | WRN inhibitor | BLM inh | RECQ1 inh
Cc1cc(C(N)=O)c2ccccc2n1 | -10.5% | 4.2% | -1.4% | -1.3% | i
O=C(COC(=O)c1ccc([N+](=O)[O-])o1)Nc1ccc2c(c1)OC(F)(F)O2 | x | x | 10.4% | x | x
O=C(O)CNS(=O)(=O)c1ccc2c3c(cccc13)C(=O)N2 | u | u | 56.2µM* | -9.8% | x
CCOc1ccc(NC(=O)c2cccc(-n3cccc3)c2)cc1S(=O)(=O)N1CCOCC1 | x | 1.34µM* | x | x | x
O=C(COC(=O)c1ccc([N+](=O)[O-])s1)Nc1ccc(F)cc1 | -17.0% | u | 27.4% | x | x
CC(C)(C)[C@H]1C=C(C(=O)Nc2ccccc2)O[C@@H](OCc2ccc(CO)cc2)C1 | -24.6% | -5.4% | -2.4% | -11.5% | 28.2µM*
CC(=O)Nc1ccc2c(c1)Cc1cc(N3C(=O)C=CC3=O)ccc1-2 | u | x | 35.5µM* | x | x
CCSS(=O)(=O)c1cccc2cccnc12 | -31.7% | 3.0% | 31.6µM* | 1.6% | -1.8%
O=C(NCCCN1CCOCC1)c1sc2cc(Cl)ccc2c1Cl | 0.4% | -7.8% | -3.1% | 0.2% | -10.0%
O=C1NN(c2ccccc2)C(=O)/C1=C/c1ccc(Sc2cccc3ccccc23)o1 | u | -2.2% | u | u | 20µM*
Cc1ccc(NC(=O)C2CCC(CNS(=O)(=O)c3ccc4c(c3)CCCC(=O)N4)CC2)c(C)c1 (centres undefined) | 2.2% | x | x | -6.4% | x
CCOC(=O)c1ccccc1NC(=O)NCc1c(-n2cccc2)sc2c1CCCC2 | -9.8% | x | x | -2.2% | x
CS(=O)(=O)N1CCN(/[N+]([O-])=N/Oc2ccc([N+](=O)[O-])cc2[N+](=O)[O-])CC1 (tested in a mixture with another compound) | -17.4% | x | x | x | x
O=C(Nc1ccc(S(=O)(=O)Nc2ncccn2)cc1)c1ccc(S(=O)(=O)N2CCCC2)cc1 | -4.8% | 1.6% | 4.7% | 0.4% | 9.5%
Cc1cc(C(=O)O)ccc1-c1ccc(/C=C2\NC(=O)N(Cc3ccccc3Cl)C2=O)o1 | u | -3.2% | 50.1µM* | -6.6% | -7.1%
CCC(C(=O)O)N1C(=O)/C(=C/c2cccn2C)SC1=S (centres undefined) | -4.6% | 6.0% | -0.2% | -0.4% | -7.0%
O=C(CC1SC(=O)N(c2ccccc2)C1=O)Nc1ccc(Cl)cc1 (centres undefined) | 0.1% | -0.2% | 25.1µM* | -4.7% | -17.3%
COc1ccccc1CNC(=O)C1CCN(S(=O)(=O)c2c(C)noc2/C=C/c2cccs2)CC1 | 89.1µM* | x | x | -4.0% | x
COc1ccc(CCNC(=O)Cn2cc(S(=O)(=O)Cc3ccccc3F)c3ccccc32)cc1OC | 2.4% | x | x | -1.2% | x
COc1ccccc1/C=C/c1nc(C#N)c(NCc2ccccc2)o1 | -7.3% | x | x | -9.8% | x
CCCCCCCCCCCCCCCC[n+]1ccc(CC(O)c2c(C)[nH]c3ccccc23)c2ccccc21 (centres undefined) | 50.1µM* | x | x | x | x
CC(C)CN(CC(C)C)c1nc(N)c(C#N)c(CC#N)c1C#N | 0.6% | 12.2% | -18.7% | -7.7% | 28.2µM*
NS(=O)(=O)c1cccc2c1c([N+](=O)[O-])cc1[nH]c(=O)c(=O)[nH]c12 | x | 1.58µM* | x | -4.7% | 1.41µM*!
COC(=O)c1cccc(NC(=O)/C=C/c2ccc([N+](=O)[O-])cc2)c1 | -3.4% | 14.3% | -1.6% | -11.6% | -2.9%
CCCCNC(=O)c1ccc2nc(-c3ccco3)c(-c3ccco3)nc2c1 | 39.8µM* | -4.6% | 79.4µM* | 15.8µM* | 2.2%
SMILES | FEN1 inh | APE1 inh | WRN inhibitor | BLM inh | RECQ1 inh
O=C(NC1CC1)c1ccc2nc(-c3ccco3)c(-c3ccco3)nc2c1 | 11.2µM* | x | x | x | x
O=C(O)c1ccc(-c2nc(-c3ccccc3)c(-c3ccccc3)[nH]2)cc1 | 11.6% | -0.5% | 39.8µM* | 2.0% | 2.1%
O=C(CN1C(=O)N/C(=C\c2ccccc2OCc2ccc(C(=O)O)cc2)C1=O)Nc1ccc(F)cc1 | -28.3% | -36.5% | -19.5% | -15.0% | x
Cc1nnc(NCc2ccccc2)c2c1nnn2Cc1ccccc1Cl | -0.1% | x | x | -0.8% | x
CCCCNC(=O)[C@@H]1CC=C[C@@H]2CCN(Cc3ccccc3)C(=O)[C@@H]21 | -0.2% | x | x | x | x
CCN1CCN(Cc2c(O)ccc3c(C)c(-c4ccc(OC)cc4)c(=O)oc23)CC1 | 4.7% | x | x | -4.3% | x
COc1cccc(/C=C/c2nccc3ccccc23)c1OC | 1.9% | x | x | x | x
COc1ccc2[nH]cc(CCN=C(NC(=O)c3ccccc3F)Nc3nc(C)cc(C)n3)c2c1 | 13.4% | x | x | -2.1% | x
O=C(O)CN1C(=O)/C(=C\c2cc([N+](=O)[O-])ccc2OCc2ccccc2Cl)SC1=S | -16.3% | u | 44.7µM* | -14.5% | x
COc1ccc(S(=O)(=O)NCCc2csc3nc(-c4ccc(Cl)cc4)nn23)cc1C | 1.7% | x | x | 2.3% | x
CCCOC(=O)CCCN1C(=O)/C(=C2\SC(=S)N(CCCC(=O)OCCC)C2=O)SC1=S | -7.4% | -1.9% | -1.9% | -0.6% | -14.8%
Cc1cc2nc(/N=C(\N)NC(=O)C(C)C)nc(C)c2cc1C | -5.4% | 2.1% | 6.0% | 1.0% | -6.0%
COc1cccc(-n2c(=O)c3c(C)c(C)sc3n(CC(=O)Nc3ccccc3OC)c2=O)c1 | 5.3% | x | x | -6.0% | x
CCOc1ccc(Nc2oc(/C=C/c3cc(OC)c(OC)c(OC)c3)nc2C#N)cc1 | -0.3% | x | x | -0.1% | x
CCC1=NN2C(=N)/C(=C/c3cc(C)n(Cc4ccccc4)c3C)C(=O)N=C2S1 | -15.9% | -4.9% | -26.3% | -8.9% | -19.6%
CCN1/C(=C/C=C/C=C/C=C/c2sc3ccccc3[n+]2CC)Sc2ccccc21 | -17.3% | -31.0% | -29.6% | 0.2% | x
COc1ccc(CCNc2nc(SCc3ccc(Cl)cc3)nc3ccccc23)cc1OC | -16.6% | x | x | 2.0% | x
CCOc1ccccc1-c1noc(CSc2nnc(-c3ccccc3)n2-c2ccc(F)cc2)n1 | 11.7% | x | x | 0.8% | x
COc1ccc(NC(=O)CN2C(=O)/C(=C3\SC(=S)N(CCC(=O)O)C3=O)c3ccccc32)cc1 | -21.2% | 34.5% | -1.7% | -3.5% | x
Cc1ccc(/C=N/N2C(=S)SC(C)(C)C2N(O)C(=O)Nc2ccc([N+](=O)[O-])cc2)cc1 (centres undefined) | -1.7% | 10.0% | -10.3% | -8.4% | 31.6µM*
Cc1cccc(/N=C/c2c(O)cc(C)oc2=O)n1 | 12.5% | -4.0% | -14.0%[57.1 µM] | -3.4% | 28.2µM*
Cc1ccc(NC(=O)CN2C(=O)S/C(=C/c3ccc(-c4cccc(C(=O)O)c4)o3)C2=O)cc1 | 20µM* | u | u | -23.6% | i
Cc1ccc2nc(/C=C/c3ccc(N(C)C)cc3)ccc2c1 | 9.7% | x | x | x | x
O=C(O)Cc1c[nH]c2ccccc12 | 2.5% | x | -9.2% | x | x
C#CCOCCOCCOCCNc1nc(N2CCN(C(=O)CCCCCCCCCCNC(=O)[C@H]([C@@H](C)CC)n3cc(CCCCCN)nn3)CC2)nc(N2CCN(C(=O)CCCCCCCCCCNC(=O)[C@@H]([C@H](C)O)n3cc(C)nn3)CC2)n1 | 56.2µM* | -98.3% | 56.2µM* | x | x
